{"source": "PubChem BioAssay AID905", "about": "(National Center for Advancing Translational Sciences (NCATS), 2007)", "note": "This is one part of the list. Records with an inconclusive call do not appear. Calls of active or inactive are those of the source. Calls come from the whole dose curve; as a rule, active = well fitted curve in the direction sought with a large enough effect; inconclusive = small, poorly fitted or top-dose-only effect, or another doubt; inactive = no such curve, though single readings can be large or run the other way."}
{"experiment": "Cell Viability - CRE-beta lactamase CHO cell - 24 hr assay", "details": "CRE-bla CHO viability, ATP luminescence; series mostly up to 46.1 µM", "text": "NIH Molecular Libraries Screening Centers Network [MLSCN] NIH Chemical Genomics Center [NCGC] National Institutes of Environmental Health Sciences [NIEHS] National Toxicology Program [NTP] MLSCN Grant: 1X01MH079867-01 Assay Provider: Marshall W. Nirenberg, U.S. National Heart, Lung and Blood Institute NCGC Assay Overview: We have developed a 1536-well cell-based assay for quantitative high throughput screening (qHTS) against a number of cell lines to determine in vitro cytotoxicity of small molecules. This particular assay uses CRE-bla CHO cell line from Invitrogen.\nNCGC Assay Protocol Summary: The CellTiter-Glo luminescent cell viability assay (Promega) is a homogeneous method to measure the number of viable cells in culture. The end point readout of this assay is based on quantitation of intracellular ATP, an indicator of metabolic activity, using the luciferase reaction. Luciferase catalyzes the oxidation of beetle Luciferin to oxyluciferin and light in the presence of ATP. The luminescent signal is proportional to amount of ATP present. Using the CellTiter-Glo luminescent cell viability assay, the amount of cellular ATP was measured in the CRE-bla CHO cell line with complete culture medium following compound treatment for 24 hours. The assay was performed in opaque white Kalypsys 1536-well plates. In the screen, tamoxifen was used as positive control. The selected compounds were measured for their ability to cause acute toxicity in the cell line, as reflected by a decrease in intracellular ATP levels, in a concentration-dependent manner. Data were normalized to the controls for basal activity (DMSO only) and 100% inhibition (100 uM tamoxifen). AC50 values were determined from concentration-response data modeled with the standard Hill equation. NCGC Assay Protocol Summary 1. Reagent; 5 uL; 2000 CHO cells/well 2. Time; overnight; 37 C incubation 3. Compounds; 23 nL; 5.9 nM to 46 uM 4. Controls; 23 nL; Tamoxifen 4.5 nM to 92 uM 5. Time; 24 hr; 37 C incubation 6. Reagent; 5 uL; CellTiter Glo reagent 7. Time; 20 min; Room Temperature 8. Detection; Luminescence; Viewlux plate reader Keywords: cell viability, cytotoxicity, CHO cell line, luminescence, MLSMR, MLSCN, NIH Roadmap, qHTS, NCGC"}
{"smiles": "Cc1nn(-c2ccccc2)c2sc(C(=O)N(Cc3ccco3)C(C)C(=O)NC(C)(C)C)cc12", "note": "(stereo not given)", "outcome": "inactive"}
{"smiles": "CC1CCc2sc3nc(N4CCN(CCO)CC4)n4ncnc4c3c2C1", "note": "(stereo not given)", "outcome": "inactive"}
{"smiles": "Cc1nc(SCC(=O)Nc2cc(C)on2)c2c3c(sc2n1)CCCC3", "outcome": "inactive"}
{"smiles": "COc1ccc(CCNC(=O)CSc2nc(C)nc3c2oc2ccccc23)cc1OC", "outcome": "inactive"}
{"smiles": "CCc1nc(Nc2ccc3nccnc3c2)c2oc3ccccc3c2n1", "outcome": "inactive"}
